Source: PubChem BioAssay (NCATS)
Records with an inconclusive call do not appear. Entries that show only a call come without a potency. Calls of active or inactive are those of the source. The call rests on the fitted dose curve; in most records, active means well fitted inhibition curve with a large enough effect; inconclusive means small, poorly fitted or top-dose-only effect; inactive means flat fitted curve, though single readings scatter.

Key:
Test in all cases: qHTS profiling for inhibitors of Plasmodium falciparum proliferation (AID 504749); further: nearly all actives have a fitted effect of over 60% in size
Settings in all cases: P. falciparum in erythrocytes, SYBR Green DNA, 72 h; series mostly up to 28.7 µM
AA1029 = system: AA1029
In short: (§1)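 P. falciparum-infected erythrocytes (0.3% parasitemia, 2.5% hematocrit final) were exposed to compounds for 72 h at 37 C in 5% CO2, then lysed with SYBR Green buffer overnight at room temperature; parasite DNA fluorescence was normalized to artemisinin and DMSO controls.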

AS120 = system: AS120
In short: as §1

ATS189 = system: ATS189
In short: as §1

ATS95 = system: ATS95
In short: as §1

CP185 = system: CP185
In short: as §1

CP238 = system: CP238
In short: as §1

CP247 = system: CP247
In short: as §1

CP265 = system: CP265
In short: as §1

CP286 = system: CP286
In short: as §1

CP297 = system: CP297
In short: as §1

CP315 = system: CP315
In short: as §1

DFO2036 = system: DFO2036
In short: as §1

DIV14 = system: DIV14
In short: as §1

HB3 = system: HB3
In short: as §1

P94_40 = system: P94_40
In short: as §1

PAD = system: PAD
In short: as §1

PC15 = system: PC15
In short: as §1

TAB109 = system: TAB109
In short: as §1

TAB113 = system: TAB113
In short: as §1

TAB165 = system: TAB165
In short: as §1
Potency means the concentration at half of the fitted maximal effect.

Structure (SMILES)	Potency (AA1029)	Potency (AS120)	Potency (ATS189)	Potency (ATS95)	Potency (CP185)	Potency (CP238)	Potency (CP247)	Potency (CP265)	Potency (CP286)	Potency (CP297)	Potency (CP315)	Potency (DFO2036)	Potency (DIV14)	Potency (HB3)	Potency (P94_40)	Potency (PAD)	Potency (PC15)	Potency (TAB109)	Potency (TAB113)	Potency (TAB165)
C/C=C\c1ccc(OC)cc1	inactive	inactive	inactive	inactive	inactive	inactive	inactive	inactive	inactive	inactive	inactive	inactive	inactive	inactive	inactive	inactive	inactive	inactive	inactive	inactive
CC(=O)O[C@@]12CO[C@@H]1C[C@H](O)[C@@]1(C)C(=O)[C@H](O)C3=C(C)[C@@H](OC(=O)C(O)[C@@H](NC(=O)OC(C)(C)C)c4ccccc4)C[C@@](O)([C@@H](OC(=O)c4ccccc4)[C@H]21)C3(C)C (stereo not given in full)	44.7 nM (active)	28.2 nM (active)	35.5 nM (active)	35.5 nM (active)	25.1 nM (active)	28.2 nM (active)	39.8 nM (active)	79.4 nM (active)	17.8 nM (active)	95.3 nM (active)	33.8 nM (active)	22.4 nM (active)	1200 nM (active)	79.4 nM (active)	35.5 nM (active)	126 nM (active)	5620 nM (active)	31.6 nM (active)	31.6 nM (active)	141 nM (active)
NC1=NC(S)C2N=CN=C2N1 (stereo not given)	inactive	inactive	inactive	inactive	inactive	inactive	inactive	inactive	inactive	inactive	inactive	inactive	inactive	inactive	inactive	inactive	inactive	inactive	inactive	inactive
C1OCOCO1	inactive	inactive	inactive	inactive	inactive	inactive	inactive	inactive	inactive	inactive	inactive	inactive	inactive	inactive	inactive	inactive	inactive	inactive	inactive	inactive
